Results published in PubChem BioAssay (NCI).
This is part of a sample that, as a whole, favours compounds with a hit. Of some 83,000 tested, about 20% had one in any assay.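 Activity criterion: percent growth below 10, measured after cells in 96-well plates were exposed to a single compound concentration for 48 hours.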 The source made the active and inactive calls.

Key:
Assay in all cases: NCI-60 one-dose screen, 48 h (100 = growth as untreated, 0 = no growth, -100 = all killed)
Details in all cases: 10 µM unless noted
[1] = tested on: HCT-15 colon
[2] = tested on: HT29 colon
[3] = tested on: SNB-75 CNS
[4] = tested on: SNB-19 CNS
[5] = tested on: U251 CNS
[6] = tested on: PC-3 prostate
[7] = tested on: SK-MEL-5 melanoma
[8] = tested on: UACC-62 melanoma
[9] = tested on: LOX IMVI melanoma
[10] = tested on: SK-MEL-28 melanoma
[11] = tested on: SK-MEL-2 melanoma
[12] = tested on: EKVX NSCLC
[13] = tested on: SN12C renal
[14] = tested on: UO-31 renal
[15] = tested on: TK-10 renal
[16] = tested on: ACHN renal
[17] = tested on: CAKI-1 renal
[18] = tested on: A498 renal
[19] = tested on: CCRF-CEM leukemia
[20] = tested on: MOLT-4 leukemia

Measured: growth

CC1Cc2ccc(OCCN(C)C)cc2C1=O (stereo not given)
inactive: [1] 108% | [2] 98.5% | [3] 98% | [4] 106% | [5] 89.5% | [6] 89.9% | [7] 91.6% | [8] 105% | [9] 96.4% | [10] 103% | [11] 91.9% | [12] 109% | [13] 101% | [14] 88.1% | [15] 84.6% | [16] 106% | [17] 98% | [18] 91.2% | [19] 103% | [20] 102%

CCNC(=O)N1CCc2c(Cl)c3c(c(OC)c2[C@@H]1[C@H]1OCc2c1ccc(OC)c2OC)OCCO3
active: [3] 1.79% | [18] -20.6%
inactive: [1] 26.5% | [2] 13.3% | [4] 30.8% | [5] 26.1% | [6] 20.8% | [7] 11.4% | [8] 22.2% | [9] 27.5% | [10] 54.3% | [11] 22.8% | [12] 48.7% | [13] 38.1% | [14] 34.2% | [15] 47.7% | [16] 31.5% | [17] 24.3% | [19] 12.3% | [20] 30.8%

Clc1ccc2nc(-c3ccc(-c4ccc(/C=N/NC5=NCCN5)cc4)s3)cn2c1
inactive: [2] 38.8% | [3] 83.9% | [4] 97.1% | [5] 97.5% | [6] 89.4% | [7] 93% | [8] 102% | [9] 97.9% | [10] 99.5% | [11] 110% | [12] 90.8% | [13] 88.6% | [14] 72.8% | [15] 123% | [16] 103% | [17] 106% | [18] 76.6% | [19] 76.3% | [20] 79.7%
active: [1] -27.3%

CNC(=O)c1cc(Oc2cccc3nc(NC(=O)Nc4cc(C(F)(F)F)cc(C(F)(F)F)c4)ccc23)ccn1
inactive: [1] 71.1% | [2] 16% | [4] 38.8% | [6] 52.8% | [7] 59.9% | [8] 41.4% | [9] 12.7% | [10] 33.2% | [11] 51% | [12] 26.7% | [13] 12.1% | [14] 11.7% | [17] 23.6% | [19] 73.3% | [20] 89.5%
active: [3] -23.7% | [5] -34.9% | [15] -25% | [16] -25.8% | [18] -36%

CCOc1ccccc1/C=N\Nc1ccc(S(=O)(=O)c2ccc(N/N=C/c3ccccc3OCC)cc2)cc1
inactive: [1] 82.9% | [2] 108% | [3] 80.8% | [4] 93.5% | [5] 94.8% | [6] 87% | [7] 100% | [8] 85% | [9] 92.5% | [10] 100% | [11] 103% | [12] 90.7% | [13] 93.5% | [14] 66.5% | [15] 126% | [16] 88.7% | [17] 67.2% | [18] 113% | [19] 94.7% | [20] 80.8%

O=S(=O)(NCCNc1nccc(-c2c(-c3cccc(F)c3)nc3occn23)n1)c1ccc(C(F)(F)F)cc1
inactive: [1] 95.5% | [2] 62.3% | [3] 59.6% | [4] 98% | [5] 92% | [6] 55.2% | [7] 92% | [8] 76.2% | [9] 95.8% | [10] 78.7% | [11] 92.2% | [12] 84.2% | [13] 84.8% | [14] 57.1% | [15] 97.5% | [16] 87.7% | [17] 68.9% | [18] 78% | [19] 84% | [20] 52.9%

Cc1cccc(C[C@H](NC(=O)Nc2ccc(C)cc2F)C(=O)N[C@@H]2C(=O)N3C[C@H](O)C[C@H]3C(=O)N3CCN(C)C[C@H]3C(=O)N[C@@H](C)C(=O)N3C[C@H](C)C[C@H]3C(=O)O[C@H]2C)c1
inactive: [1] 105% | [2] 33.8% | [3] 23.6% | [4] 22.7% | [5] 26.5% | [6] 22.6% | [7] 66.3% | [8] 31.4% | [9] 38.5% | [10] 47.9% | [11] 39.9% | [12] 69.6% | [13] 21.5% | [14] 93% | [15] 94.1% | [16] 106% | [17] 82.1% | [18] 32.8% | [19] 62.5% | [20] 40.4%

O=[N+]([O-])c1cccc(/C=C/c2ccc3ccccc3n2)c1
active: [3] 7.41%
inactive: [1] 82.5% | [2] 76.5% | [4] 64.1% | [5] 72.2% | [6] 77.8% | [7] 82% | [8] 82.9% | [9] 70.5% | [10] 87.3% | [11] 68% | [12] 79.8% | [13] 83% | [14] 76.6% | [15] 64.4% | [16] 53% | [17] 78.3% | [18] 125% | [19] 82.1% | [20] 75.3%

COC(=O)[C@]12CCC(C)(C)C[C@H]1C1=CC[C@@H]3[C@@]4(C)C/C(=C/c5cccnc5)C(=O)C(C)(C)[C@@H]4CC[C@@]3(C)[C@]1(C)CC2
active: [1] 0.973% [100 µM] | [2] -15.9% [100 µM] | [3] -59.8% [100 µM] | [4] -23.1% [100 µM] | [5] -38.2% [100 µM] | [6] -16.3% [100 µM] | [7] -93.9% [100 µM] | [8] -59.4% [100 µM] | [9] -89.5% [100 µM] | [10] -69.5% [100 µM] | [11] -70.3% [100 µM] | [12] -44.8% [100 µM] | [13] -51.4% [100 µM] | [14] -81.6% [100 µM] | [15] -35.9% [100 µM] | [16] -61.1% [100 µM] | [17] -15.4% [100 µM] | [18] -69.8% [100 µM] | [19] 2.85% [100 µM] | [20] -14% [100 µM]

CCCCC1COc2cccc3c2N1C=C/C3=C\C(=O)n1ccc2ccccc21 (stereo not given)
inactive: [1] 47.6% | [2] 43.9% | [3] 14.5% | [4] 84.9% | [5] 76.5% | [6] 65.9% | [7] 78.5% | [8] 56.3% | [9] 76% | [10] 92.5% | [11] 70.7% | [12] 82.9% | [13] 94.7% | [14] 57.5% | [15] 118% | [16] 88.5% | [17] 41% | [18] 70.1% | [19] 67% | [20] 40.9%

N#CCCc1c[nH]c2ccccc12
inactive: [1] 104% | [2] 91.1% | [3] 76.4% | [4] 105% | [5] 91.3% | [6] 78.6% | [7] 92.1% | [8] 98.6% | [9] 90.5% | [10] 106% | [11] 88.4% | [12] 94.3% | [13] 101% | [14] 68% | [15] 104% | [16] 97% | [17] 87.3% | [18] 103% | [19] 81.6% | [20] 96.1%

COc1cc2c(c(OC)c1)C1c3cc(OC)ccc3NC(=O)N1CC2 (stereo not given)
inactive: [1] 49.7% | [2] 32.3% | [3] 83.2% | [4] 87.5% | [5] 74.9% | [6] 77.7% | [7] 82.2% | [8] 66% | [9] 89.7% | [10] 88.9% | [11] 45.5% | [12] 91.9% | [13] 88.5% | [14] 78.5% | [15] 82.5% | [16] 100% | [17] 77.8% | [18] 74.7% | [19] 88.2% | [20] 72.9%

Cn1cc(-c2nnc(-c3cn(C)c4ncccc34)s2)c2ccccc21
inactive: [1] 45.1% | [2] 54.3% | [3] 49.4% | [4] 76.6% | [5] 74.8% | [6] 53.8% | [7] 63.7% | [8] 69.2% | [9] 86% | [10] 77.4% | [11] 79.8% | [12] 70.7% | [13] 50.3% | [14] 39% | [15] 79.9% | [16] 86.6% | [17] 47% | [18] 31% | [19] 38.3% | [20] 47.9%

O=C(N[C@@H]1CCCc2ccccc21)[C@H](CCC(=O)N1CCN(C2CCCCC2)CC1)N1C(=O)[C@@H](N2C(=O)OC[C@@H]2c2ccccc2)[C@H]1/C=C/c1ccccc1
inactive: [1] 12.1% | [3] 65.7% | [4] 39.2% | [5] 30.6% | [6] 12.1% | [8] 51% | [10] 24.8% | [11] 20.6% | [12] 51.2% | [13] 25.4% | [14] 21% | [15] 47% | [16] 36.4% | [17] 37.9% | [18] 31.8% | [19] 22.8%
active: [2] -14.2% | [7] -93.2% | [9] -40.5% | [20] -1.99%
